{"source": "paper PMC4336329", "about": "(PLoS ONE, 2015)", "note": "In all, about 310,000 compounds went through this assay and about 2,200 (0.71%) showed an effect of 50% or more. Effects have a minus sign here. For the sample, strong results were picked, then their nearest neighbours and some compounds at random."}
{"biological_target": "human ether-à-go-go-related gene (hERG) potassium channel (human, UniProt Q12809)", "sequence (Q12809 whole entry, looked up)": "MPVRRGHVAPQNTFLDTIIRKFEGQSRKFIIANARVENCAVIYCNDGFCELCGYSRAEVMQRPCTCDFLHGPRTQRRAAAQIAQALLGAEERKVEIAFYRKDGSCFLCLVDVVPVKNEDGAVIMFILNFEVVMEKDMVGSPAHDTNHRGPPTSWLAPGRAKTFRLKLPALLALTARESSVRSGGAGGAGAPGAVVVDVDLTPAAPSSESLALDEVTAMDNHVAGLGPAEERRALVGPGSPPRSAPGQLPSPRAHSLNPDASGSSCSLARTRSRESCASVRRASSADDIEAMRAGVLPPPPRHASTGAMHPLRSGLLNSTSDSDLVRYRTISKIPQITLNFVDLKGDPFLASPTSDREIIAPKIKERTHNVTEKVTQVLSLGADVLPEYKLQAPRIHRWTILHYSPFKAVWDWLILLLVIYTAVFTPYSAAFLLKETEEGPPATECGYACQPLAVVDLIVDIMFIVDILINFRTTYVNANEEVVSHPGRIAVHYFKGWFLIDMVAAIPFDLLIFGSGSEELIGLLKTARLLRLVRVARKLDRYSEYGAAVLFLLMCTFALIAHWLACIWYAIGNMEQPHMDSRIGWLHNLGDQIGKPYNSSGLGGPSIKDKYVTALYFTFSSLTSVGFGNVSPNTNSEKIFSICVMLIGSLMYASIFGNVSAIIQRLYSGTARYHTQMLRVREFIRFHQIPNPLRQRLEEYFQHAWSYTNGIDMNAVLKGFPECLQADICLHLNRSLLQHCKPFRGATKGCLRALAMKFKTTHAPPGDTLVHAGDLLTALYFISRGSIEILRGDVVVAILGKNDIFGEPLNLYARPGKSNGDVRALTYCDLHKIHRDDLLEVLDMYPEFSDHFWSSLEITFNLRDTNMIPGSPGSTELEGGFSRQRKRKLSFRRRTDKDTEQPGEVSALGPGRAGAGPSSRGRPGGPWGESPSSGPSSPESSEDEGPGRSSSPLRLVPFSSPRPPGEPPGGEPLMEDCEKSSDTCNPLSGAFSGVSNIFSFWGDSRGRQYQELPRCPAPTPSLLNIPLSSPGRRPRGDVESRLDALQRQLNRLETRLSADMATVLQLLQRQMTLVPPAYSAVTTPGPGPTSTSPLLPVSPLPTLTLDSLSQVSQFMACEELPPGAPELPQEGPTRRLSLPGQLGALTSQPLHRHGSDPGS", "assay": "primary screen, population patch clamp on CHO cells stably expressing hERG; higher = less effect of the substance", "units": {"hERG current change (%, negative = inhibition) at 1uM": "%"}}
{"smiles": "CCCCN1C(Nc2ccccc2)=NC[C@@H]1C", "hERG current change (%, negative = inhibition) at 1uM": 16.3}
{"smiles": "Cl.O=C(CCCN1CCC(O)(c2cccc(C(F)(F)F)c2)CC1)c1ccc(F)cc1", "hERG current change (%, negative = inhibition) at 1uM": -80.9}
{"smiles": "Cc1cccc(COc2coc(CN3CCN(C(=O)c4ccco4)CC3)cc2=O)c1", "hERG current change (%, negative = inhibition) at 1uM": -7.28}
{"smiles": "Cc1c(NC(=O)c2cccc(-c3cc4ccccc4oc3=O)c2)cccc1-c1nc2ncccc2o1", "hERG current change (%, negative = inhibition) at 1uM": 12.7}
{"smiles": "CN1C(=O)/C(=N/OC(=O)c2ccccc2)c2ccccc21", "hERG current change (%, negative = inhibition) at 1uM": -4.57}
{"smiles": "COc1cc2c(cc1OC)CN(CC(=O)Nc1ccc3c(c1)OCO3)CC2", "hERG current change (%, negative = inhibition) at 1uM": 14.5}
{"smiles": "COc1ccc(NC(=S)N2CCC(NC(=O)c3ccc(OC)cc3)CC2)cc1", "hERG current change (%, negative = inhibition) at 1uM": 11.3}
{"smiles": "COc1ccc(-c2cc(C)no2)cc1S(=O)(=O)N(C)c1cccc(C)c1", "hERG current change (%, negative = inhibition) at 1uM": -62.5}
{"smiles": "COc1ccccc1NC(=S)N1CCN(C/C=C/c2ccccc2)CC1", "hERG current change (%, negative = inhibition) at 1uM": 7.29}
{"smiles": "CCC1=Nc2cc(C(=O)NCCCN3CCOCC3)ccc2Sc2ccc(Br)cc21", "hERG current change (%, negative = inhibition) at 1uM": 15.9}
{"smiles": "Nc1ccccc1C(=O)N=Nc1[nH]c(N)c2ccccc12", "hERG current change (%, negative = inhibition) at 1uM": 21}
{"smiles": "COc1ccc(/C=C(\\NC(=O)c2ccc(C)cc2)C(=O)NCCN2CCOCC2)cc1", "hERG current change (%, negative = inhibition) at 1uM": -33.3}
{"smiles": "CC(C(=O)N1CCc2ccccc21)N1CCN(Cc2ccc(Cl)cc2)CC1", "note": "(centres unmarked)", "hERG current change (%, negative = inhibition) at 1uM": -30.9}
{"smiles": "CN1CCN(c2ccc([N+](=O)[O-])cc2C(=O)c2ccccc2)CC1", "hERG current change (%, negative = inhibition) at 1uM": -17.5}
{"smiles": "CCCCNC(=O)/C(=C/c1ccccc1)NC(C)=O", "hERG current change (%, negative = inhibition) at 1uM": 1.06}
{"smiles": "Cc1cc(C)n(Cc2ccccc2)c(=O)c1S(=O)(=O)c1ccccc1", "hERG current change (%, negative = inhibition) at 1uM": 3.34}
{"smiles": "CCCCNC(=O)C1C2C=CC3(CN(Cc4ccc(C)cc4)C(=O)C13)O2", "note": "(centres unmarked)", "hERG current change (%, negative = inhibition) at 1uM": 13.1}
{"smiles": "CCn1nc(C(C)C)cc1C(=O)N1CCCC(CO)(Cc2ccc(F)cc2F)C1", "note": "(centres unmarked)", "hERG current change (%, negative = inhibition) at 1uM": 5.81}
{"smiles": "O=C(Cn1cnc2ccccc21)Nc1ccc(C(=O)O)cc1.O=C(O)C(=O)O", "hERG current change (%, negative = inhibition) at 1uM": -52.9}
{"smiles": "CCN1CCN(C(c2ccc(OC)cc2)C(O)C(=O)c2c[nH]c3ccccc23)CC1", "note": "(centres unmarked)", "hERG current change (%, negative = inhibition) at 1uM": -64.4}
{"smiles": "CCOC(=O)c1cnc2ccc(OCC)cc2c1NCc1cccnc1.Cl", "hERG current change (%, negative = inhibition) at 1uM": -75.3}
{"smiles": "O=C(CCn1c(=O)c2sccc2n(Cc2cc(=O)n3ccccc3n2)c1=O)NCc1ccco1", "hERG current change (%, negative = inhibition) at 1uM": -25.1}
{"smiles": "CC(C)OC(=O)/C(=C\\c1ccccc1)NC(=O)c1ccccc1", "hERG current change (%, negative = inhibition) at 1uM": 9.47}
{"smiles": "CCC(=O)N1CCN(c2ccc(Cl)cc2NC(=O)c2cccc([N+](=O)[O-])c2)CC1", "hERG current change (%, negative = inhibition) at 1uM": -32}
{"smiles": "CCCCCn1c(CN2CCN(C)CC2)nc2c1c(=O)n(C)c(=O)n2C", "hERG current change (%, negative = inhibition) at 1uM": -5.24}
{"smiles": "CN(C)C1=NC[C@H](Cc2ccccc2)N1CCCC1CCCC1", "hERG current change (%, negative = inhibition) at 1uM": -56.8}
{"smiles": "Cc1ccc(Cl)cc1NC(=O)CCS(=O)(=O)c1cccc2nonc12", "hERG current change (%, negative = inhibition) at 1uM": 10.8}
{"smiles": "CN(Cc1ccccc1)C(=O)c1nn2cccnc2c1Cl", "hERG current change (%, negative = inhibition) at 1uM": 13.2}
{"smiles": "COc1nc(N(C)S(=O)(=O)c2ccc(C)cc2)nc(C)c1Br", "hERG current change (%, negative = inhibition) at 1uM": 16.5}
{"smiles": "Cl.c1ccc(OCCN2C3=NCCN3c3ccccc32)cc1", "hERG current change (%, negative = inhibition) at 1uM": -51.5}
{"smiles": "Cc1ccc(Nc2nc(NCCCN3CCOCC3)nc(N)c2[N+](=O)[O-])cc1C", "hERG current change (%, negative = inhibition) at 1uM": 4.15}
{"smiles": "COc1ccc(C(=O)Nc2cccc(-c3ccc4nncn4n3)c2)cc1", "hERG current change (%, negative = inhibition) at 1uM": 7.11}
{"smiles": "COc1ccc(Cn2c(-c3ccccc3)nc3c(c(=O)c4ccccc4n3C)c2=O)cc1", "hERG current change (%, negative = inhibition) at 1uM": -7.94}
{"smiles": "OC(COC(c1ccc(F)cc1)c1ccc(F)cc1)CN1CCc2ccccc2C1", "note": "(centres unmarked)", "hERG current change (%, negative = inhibition) at 1uM": -9.74}
{"smiles": "CC(C)(C)Nc1nc(Cl)nc(N(C#N)CN2C(=O)c3ccccc3S2(=O)=O)n1", "hERG current change (%, negative = inhibition) at 1uM": 16.1}
{"smiles": "CCN1CCN(c2ccc([N+](=O)[O-])cc2C#N)CC1", "hERG current change (%, negative = inhibition) at 1uM": -49.8}
{"smiles": "CCOC(=S)SCC(=O)Nc1nc(-c2ccc(Br)cc2)cs1", "hERG current change (%, negative = inhibition) at 1uM": -92}
{"smiles": "COc1cc(NC(=O)c2cc([N+](=O)[O-])ccc2NC(=O)CNC2CCCCC2C)cc(OC)c1", "note": "(centres unmarked)", "hERG current change (%, negative = inhibition) at 1uM": 17.4}
{"smiles": "COc1cccc(CN(C)CC(=O)NCc2ccccc2Cl)c1", "hERG current change (%, negative = inhibition) at 1uM": 14.6}
{"smiles": "COc1ccc(OC)c(NC(=O)c2cccc(N3C(=O)C4C5CCC(C5)C4C3=O)c2)c1", "note": "(centres unmarked)", "hERG current change (%, negative = inhibition) at 1uM": 2.22}
{"smiles": "O=c1[nH]c2ccccc2n1CCCN1CCC(n2c(=O)[nH]c3cc(Cl)ccc32)CC1", "hERG current change (%, negative = inhibition) at 1uM": -46.8}
{"smiles": "CCN1CCN(c2c(Cl)cccc2NC(=O)c2ccc([N+](=O)[O-])cc2)CC1", "hERG current change (%, negative = inhibition) at 1uM": -15.9}
{"smiles": "Cc1ccc(Cl)c2sc(N3CCN(C(=O)c4ccco4)CC3)nc12", "hERG current change (%, negative = inhibition) at 1uM": -0.903}
{"smiles": "CCOC(=O)C1(Cc2ccc(Cl)cc2)CCN(Cc2cnc(N)nc2)CC1", "hERG current change (%, negative = inhibition) at 1uM": -60.6}
